An excerpt weighted towards active compounds, which were near 2.3% of everything screened.
TPT1 inh – blocks Candida albicans tRNA 2'-phosphotransferase. recombinant caTPT1, FP RNA substrate dephosphorylation. inhibition, % at 5 µM. 300,000 tested, 0.81% active. AID 1962;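 active means inhibition above the mean of all tested compounds plus 3 SD, set per screening campaign, cut at about 24% in these data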
IDE cell inh – cellular human IDE inhibition. P14735. HEK cells, FAbetaB cleavage, fluorescence polarization. inhibition, % at 5.59 µM. 320,000 tested, 0.41% active. AID 434962;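 active means percent inhibition above the average of all tested compounds plus 3 SD, set per screening campaign, cut at about 16% in these data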;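 further: IDE supplied by intact live HEK cells; FP after avidin binding of uncleaved biotin substrate so inhibition keeps polarization high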
Calb FLC – C. albicans growth modulation with fluconazole | C. albicans CaCi-2 (fluconazole-resistant clinical isolate) + fluconazole, Alamar Blue growth, 48 h | growth inhibition, % (no concentration beside the values) | 300,000 tested, 0.57% active | AID 1979;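 active means growth inhibition above about 58% in most replicates, limit read from the data, passing the limit was not always enough; inconclusive means exactly half the replicates above a set limit; inactive means most replicates below a set limit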;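 further: all wells also contain fluconazole at 8 µg/ml as a sub-toxic cotreatment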
Rin1 Abl inh – inhibitors of human Rin1-Abl protein interaction | P00519+Q13671 | TR-FRET Rin1/Abl binding, biochemical | inhibition, % at 7.35 µM | 360,000 tested, 0.4% active | AID 588664; in the data active means inhibition above about 5%, passing the limit was not always enough
Rpn11 block – blocks the human proteasome subunit Rpn11; O00487; human 26S proteasome, Ub4-pepOG fluorescence polarization; 20S core pre-blocked with epoxomicin; inhibition, % at 20 µM; 360,000 tested, 0.59% active;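 active means inhibition at 20 µM, scaled to each plate's controls, above about 33%, limit read from the data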
IDE cell activ – IDE (human) activation, cell-based | P14735 | HEK cells, FAbeta-B cleavage, fluorescence polarization; 0% vehicle, 100% cell-free pure enzyme wells | activation, % at 5.96 µM | 340,000 tested, 0.073% active | AID 493087;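 active means activation above the mean of all tested compounds plus 3 SD, set per screening campaign, cut at about 17% in these data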
IDE cell inh cf – cellular human IDE inhibition, confirmation; shares compounds with IDE cell inh; HEK cells, FAbetaB cleavage, fluorescence polarization; inhibition, % at 5.59 µM; 1,200 tested, 51% active; AID 435028;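 active means mean inhibition across triplicate wells above the cutoff set by the earlier primary insulin-degrading enzyme screen, cut at about 16% in these data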
HEK cytotox – HEK cell cytotoxicity, counter-screen for IDE inhibitors; 1,200 tested, 28% active; HEK293 cytotoxicity, ATP luminescence; shares compounds with IDE cell inh; AID 449730; inhibition, % at 5.59 µM; in the data active means inhibition above about 22%
IDE FP artifact – fluorescent artifact in IDE inhibitor FP assay. shares compounds with IDE cell inh. FP counterscreen for fluorescent artifacts, IDE probe project. IC50, µM. 30 tested, under 10 active. AID 588718; call rule not given here
Of the large screens only hits and unclear results are named; the others gave an inactive call (follow-up assays come after a bar, where shown).

COc1c(O)ccc(/C=C(\C#N)c2nc3ccccc3[nH]2)c1[N+](=O)[O-]	IDE cell inh 17 | IDE cell inh cf inactive | HEK cytotox inactive
Cc1nc(NCCc2ccccc2F)c(C#N)c(C)c1[N+](=O)[O-]	none
CC(Sc1nnnn1C1CC1)C(=O)N1c2ccccc2NC(=O)C1(C)C (stereo not drawn)	none (no result: TPT1 inh, Calb FLC)
CCc1cccc(C)c1NC(=O)CSc1n[nH]c(N)n1	none (no result: TPT1 inh, Calb FLC)
Cc1ccc(-c2ccccc2NC(=O)CS(=O)CC(=O)Nc2ccc(C)c(Cl)c2)o1 (stereo not drawn)	IDE cell inh 26.0 | IDE cell inh cf inactive | HEK cytotox inactive
COC(=O)C1CCC(=O)N1C(c1ccc(OC)cc1)c1cc(OC)c(OC)c(OC)c1 (stereo not drawn)	none (no result: TPT1 inh, IDE cell inh, Calb FLC)
CC(c1nccs1)N(C)C(=O)CCc1nnc(-c2ccc(-c3ccccc3)cc2)o1 (stereo not drawn)	IDE cell inh 24.8 | IDE cell inh cf inactive | HEK cytotox inactive
O=C(/C=C\Nc1ccc2c(c1)OCO2)c1cccs1	none
O=C(c1cccc(S(=O)(=O)NCc2ccccc2)c1)N1CCN(c2ccccc2Cl)CC1	none (no result: TPT1 inh, IDE cell inh, Calb FLC)
Fc1ccc2[nH]c3c(N4CCN(c5ccccc5)CC4)ncnc3c2c1	IDE cell inh 50.4 | IDE cell inh cf 33.5 | HEK cytotox 55.1
Cc1ccc2nc(-c3ccc(SCC(=O)N4CCc5ccccc54)nc3)[nH]c2c1	IDE cell inh 26 | IDE cell inh cf inactive | HEK cytotox inactive
Cc1c(C(=O)NCc2cccc(C(F)(F)F)c2)sc(=O)n1Cc1ccc(C(=O)N(C)C)cc1	none (no result: TPT1 inh, IDE cell inh, Calb FLC, IDE cell activ)
N#Cc1c2c(c[nH]c1=O)CCN2Cc1ccccc1	IDE cell inh 16.3 | IDE cell inh cf inactive | HEK cytotox inactive
COc1ccc(/C=C/c2nc(S(=O)(=O)c3ccccc3)c(N(C)C)o2)cc1	none
Cc1nc2ccccc2c2oc(C(=O)N3CCN(C4CCCCC4)CC3)cc12	none
CCOC(=O)N1CCN(c2ncnc3c2[nH]c2ccc(F)cc23)CC1	IDE cell inh 61.9 | IDE cell inh cf 52.3 | HEK cytotox 58.5
CCOc1ccc2[nH]c3c(N4CCN(C(=O)c5ccco5)CC4)ncnc3c2c1	IDE cell inh 40.2 (no result: IDE cell activ) | IDE cell inh cf 16.1 | HEK cytotox inactive | IDE FP artifact inactive
CCCOc1ccc(/C(O)=C2\C(=O)C(=O)N(c3ccccn3)C2c2ccccc2F)cc1C (stereo not drawn)	none
Cc1ccc(S(=O)(=O)Nc2c(C)nc3nc(C)[nH]n3c2=O)cc1	none
Cc1cccc(N2CCN(C(=O)CCn3c(=O)[nH]c4ccsc4c3=O)CC2C)c1 (stereo not drawn)	IDE cell inh 24 | IDE cell inh cf inactive | HEK cytotox inactive
CCOC(=O)C1=C(CSc2nc3c(cc2C#N)CCC3)OC(N)=C(C#N)C1c1ccccc1 (stereo not drawn)	IDE cell inh 17 | IDE cell inh cf inactive | HEK cytotox inactive
O=C(CNC(=O)c1ccc(Oc2ccccc2)cc1)OCc1ccc(Br)cc1	IDE cell inh 28 | IDE cell inh cf inactive | HEK cytotox inactive
Cc1cccc(N2C(=O)c3cccc4c(N)ccc(c34)C2=O)c1	IDE cell inh 73 | IDE cell inh cf 96 | HEK cytotox inactive
CCN1CCc2c(sc(NC(=O)Nc3ccc(Cl)c(Cl)c3)c2C(N)=O)C1	IDE cell inh 110 (no result: Calb FLC) | IDE cell inh cf 58 | HEK cytotox inactive
N#Cc1ccccc1Cn1cc(/C=C/[N+](=O)[O-])c2ccccc21	IDE cell inh 16 | IDE cell inh cf inactive | HEK cytotox 85
O=C(COC(=O)c1cc(Br)ccc1O)Nc1ccc2c(c1)OCO2	none (no result: TPT1 inh, Calb FLC)
CC(=O)Oc1c(/C=C(\C#N)C(N)=O)[nH]c2ccccc12	none (not shown: TPT1 inh, IDE cell inh, Rpn11 block)
CC1=C(C(=O)N(C)C)CC(CC(=O)NC2CCCCC2)C(=O)N1CCC1=CCCCC1 (stereo not drawn)	none (no result: TPT1 inh, IDE cell inh, Calb FLC, IDE cell activ)
Cc1c(C(=O)NCc2ccccn2)sc2nc(-c3ccc(F)cc3)cn12	IDE cell inh 19.6, Calb FLC inconclusive | IDE cell inh cf inactive | HEK cytotox 62.5
